# Laboratory results from PubChem BioAssay AID2284379 (EPA ToxCast).
# Records with an inconclusive call do not appear. Active and inactive are the calls of the source. The calls were made as follows: active = hit-call score of the fitted dose curve at least 0.9, where 1 is the maximum; inconclusive = response in the unintended direction; inactive = score below 0.9.
# Test: ATG_M_32_EcoTox2: Attagene TRANS-FACTORIAL EcoTox-2 HepG2 Assay for M32 Transcription Factor (Internal Marker)
# Protocol: ATG_EcoTox2 is a cell-based, multiplexed assay created by modifying the existing Attagene TRANS-FACTORIAL system to include a panel of nuclear receptors from some or all the following species: human (Homo sapiens), african clawed frog (Xenopus laevis), rainbow trout (Oncorhynchus mykiss), japanese medaka (Oryzias latipes), and zebrafish (Danio rerio). The ECOTOX2-FACTORIAL format uses HepG2, a human liver cell line, with measurements taken at 24 hours after chemical dosing in a 24-well plate. ATG_M_32_EcoTox2 is one of 29 assay components calculated in the ATG_EcoTox2 assay. It is designed to make measurements of mRNA induction, a form of inducible reporter, as detected with fluorescence intensity signals by Reverse transcription polymerase chain reaction (RT-PCR) and Capillary electrophoresis technology.The assay endpoint ATG_M_32_EcoTox2 was analyzed in the positive analysis fitting direction relative to DMSO as the negative control and baseline of activity. Using a type of inducible reporter, measures of mRNA for gain-of-signal activity can be used to understand the background control at the transcription factor-level as they relate to the gene. Furthermore, this assay endpoint can be referred to as a secondary readout, because this assay has produced multiple assay endpoints where this one serves a background control function. To generalize the intended target to other relatable targets, this assay endpoint is annotated to the background measurement intended target family, where the subfamily is internal marker.
# Human liver HepG2 cells are transiently transfected with multiple reporter transcription units (MRTUs) in 6-well plates using FuGene 6 reagent (Roche; 3 ml FuGene/1 mg DNA). The MRTU constructs are regulated by a cis-regulating element (promoter). Each RTU expresses a GAL4-UAS that regulates the transcription of a nearby target reporter gene sequence. A major difference between the CIS and TRANS system is that in CIS activities of endogenous TFs are measured, whereas the TRANS assay evaluates changes in activities of exogenous, chimeric NR-Gal4 proteins. […] At the end of 24 hour incubation, total RNA was isolated using TriZol reagent (Invitrogen). The isolated RNA is then reverse-transcribed using oligo(dT) primer and Mo-MLV reverse transcriptase (Invitrogen) with DNAse I (Ambion) treatment for 30 min. The one-tenth of the produced cDNA was amplified by PCR using Taq DNA polymerase (Invitrogen) and two reporter sequence-specific primers. The PCR products were fluorescently labeled by primer extension with 6-arboxyfluorescein (6-FAM) 5'-labeled reporter sequence-specific primer (2 min at 95 C, 20 s at 68 C and 10 min at 72 C) and these products were digested with 5U of HpaI (New England Biolabs) for 2h at 37 C. The fragments were purified using Qiaquick PCR columns (Qiagen), analyzed on an ABI 3130xL genetic analyzer (Applied Biosystems) with peak positions identified by using a set of X-rhodamine (ROX)-labeled MapMarker1000 molecular weight standards (BioVentures). The raw capillary electrophoresis data was processed using Attagraph software (Attagene).
row,SMILES,outcome
1,Cc1c(C)c2c(c(C)c1O)CCC(C)(COc1ccc(CC3SC(=O)NC3=O)cc1)O2 (stereo unspecified),inactive
2,C[C@@H]1C[C@H]2[C@@H]3CCC4=CC(=O)C=C[C@]4(C)[C@@]3(F)[C@@H](O)C[C@]2(C)[C@@]1(O)C(=O)COP(=O)(O)O,inactive
3,CN(CCOc1ccc(CC2SC(=O)NC2=O)cc1)c1ccccn1 (stereo unspecified),inactive
4,CC(C)OC(=O)C(C)(C)Oc1ccc(C(=O)c2ccc(Cl)cc2)cc1,inactive
5,CC(c1cc2ccccc2s1)N(O)C(N)=O (stereo unspecified),inactive
6,Cc1nc(-c2ccc(C(F)(F)F)cc2)sc1C(=O)NCc1ccc(OC(C)(C)C(=O)O)cc1,inactive
